About 83,000 compounds went through this panel and 20% of them were active in at least one assay; those are over-represented in the sample as a whole.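 Cells were grown in 96-well plates and exposed to the test compound at a single concentration for 48 hours; results are reported as percent growth, with values below 10 considered active.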 Activity calls are given as the source filed them.
Assays:
Assay in all cases: NCI-60 one-dose screen, 48 h (100 = growth as untreated, 0 = no growth, -100 = all killed)
[1] = tested on: HCT-15 colon; details: 10 µM
[2] = tested on: SNB-19 CNS; details: 10 µM
[3] = tested on: U251 CNS; details: 10 µM
[4] = tested on: PC-3 prostate; details: 10 µM
[5] = tested on: SK-MEL-5 melanoma; details: 10 µM
[6] = tested on: SK-MEL-28 melanoma; details: 10 µM
[7] = tested on: SNB-75 CNS; details: 10 µM
[8] = tested on: UACC-62 melanoma; details: 10 µM unless noted
[9] = tested on: LOX IMVI melanoma; details: 10 µM
[10] = tested on: HT29 colon; details: 10 µM

Measured: growth

O=[N+]([O-])c1ccc(N=Nc2ccc(O)c3ccccc23)cc1
inactive: [1] 41.2% | [2] 39.8% | [3] 15.4% | [4] 14.9% | [5] 28.7% | [6] 69%

O=C(Cc1nc2ccc([N+](=O)[O-])cc2nc1CC(=O)c1ccccc1)c1ccccc1
active: [9] 3.86%
inactive: [1] 35.2% | [7] 65.2% | [3] 49.2% | [4] 59.4% | [5] 55% | [8] 53.2% | [6] 64.7%

O=[N+]([O-])c1ccc(Sc2ccncn2)c([N+](=O)[O-])c1
active: [9] 4.84%
inactive: [1] 85.3% | [2] 106% | [3] 106% | [4] 71.9% | [5] 93.1% | [8] 74.1% | [6] 96.1%

Nc1nc(OCc2ccccc2)c2[nH]cnc2n1
active: [7] 8.69%
inactive: [10] 105% | [2] 104% | [3] 100% | [4] 84.4% | [5] 94% | [8] 86.1% | [9] 83.1%

CCOC(=O)Nc1nn[nH]n1
inactive: [10] 110% | [7] 94.8% | [2] 99.5% | [3] 115% | [4] 96.8% | [5] 103% | [8] 99.3% | [9] 92.9% | [6] 115%

Cc1ccc(S(=O)(=O)O)c(C)c1
inactive: [10] 103% | [7] 82.8% | [2] 109% | [3] 97.1% | [4] 99.1% | [5] 105% | [8] 120% | [9] 95.3% | [6] 106%

COc1cc2cc(c1Cl)N(C)C(=O)C[C@H](OC(=O)[C@H](C)N(C)C(C)=O)[C@]1(C)O[C@H]1[C@H](C)[C@@H]1C[C@@](O)(NC(=O)O1)[C@H](OC)C=C/C=C(\C)C2
active: [10] -29.3% | [7] -49% | [4] 0.19% | [5] -24.4% | [8] 9.3%
inactive: [2] 14.4% | [3] 11.5% | [9] 18.4%

O=[N+]([O-])c1ccc(S(=O)(=O)NN=C2CCCCC2)cc1
inactive: [1] 115% | [2] 99.8% | [3] 111% | [4] 96.8% | [5] 105% | [8] 117% | [9] 95% | [6] 110%

CC(=O)N(C)c1ccc([N+](=O)[O-])cc1
inactive: [1] 102% | [2] 97.5% | [3] 101% | [4] 93.5% | [5] 103% | [8] 104% | [9] 98.4% | [6] 114%

O=C(CN1CCNCC1)N1CCOCC1
inactive: [1] 104% | [7] 86.9% | [2] 102% | [3] 106% | [4] 100% | [5] 110% | [9] 98.4% | [6] 115%

O=C(c1ccc(O)cc1)c1ccc(O)cc1
inactive: [1] 99.6% | [2] 111% | [3] 94.1% | [4] 103% | [5] 99.3% | [8] 110% | [9] 97.4% | [6] 110%

COc1nc(N)nc2c1ncn2C1OC(CO)CC1O (stereo not drawn)
inactive: [1] 101% | [2] 103% | [3] 112% | [4] 99.2% | [5] 105% | [8] 100% | [6] 108%

O=S(=O)(O)c1ccc(Cl)c(Cl)c1
inactive: [10] 109% | [7] 91.6% | [2] 101% | [3] 105% | [4] 94.1% | [5] 107% | [8] 99% | [9] 91.8% | [6] 112%

N/N=C(/Cc1ccccc1)NNC(N)=S
inactive: [1] 97.5% | [7] 87.7% | [2] 105% | [4] 88.3% | [5] 97.3% | [8] 101% | [9] 94.5% | [6] 114%

CNC(=S)NC(C)(C)C
inactive: [1] 106% | [7] 146% | [3] 97% | [4] 89.9% | [5] 93.6% | [8] 94% | [9] 105% | [6] 108%

CC1SC(N)=NC1=O (stereo not drawn)
inactive: [1] 114% | [7] 103% | [2] 109% | [3] 113% | [4] 106% | [5] 113% | [8] 100% | [6] 112%

CC1C(=O)c2ccccc2CC1C(=O)O (stereo not drawn)
inactive: [1] 115% | [2] 128% | [3] 97.1% | [4] 97.6% | [5] 100% | [8] 116% | [9] 92.4% | [6] 114%

C[C@]12CC[C@@H]3c4ccc(OCC(=O)O)cc4CC[C@H]3[C@@H]1CCC2=O
inactive: [1] 106% | [7] 83.5% | [2] 103% | [3] 104% | [4] 95.7% | [5] 99.9% | [9] 86% | [6] 118%

CC1NC(=O)NC1CCCCCC(=O)O (stereo not drawn)
inactive: [1] 98.4% | [7] 94% | [2] 99.8% | [3] 94.5% | [4] 86.4% | [5] 102% | [9] 93.3% | [6] 115%

COC1=CC(=O)c2nc(Cl)ccc2C1=O
active: [3] -42.5% | [9] -95.7%
inactive: [1] 100% | [7] 48.6% | [2] 113% | [4] 21.7% | [8] 17.4% | [6] 111%

CC(=O)c1ccc2c(ccc3ccccc32)c1
inactive: [1] 68.4% | [7] 105% | [2] 99.4% | [4] 104% | [5] 96.8% | [8] 96.5% | [9] 107% | [6] 108%

N#Cc1c(N)sc(=S)c2c1CCCC2
inactive: [1] 104% | [7] 104% | [2] 105% | [4] 100% | [5] 114% | [8] 114% | [9] 99.4% | [6] 112%

O=C(NCCNC(=O)c1ccc(Cl)cc1Cl)c1ccc(Cl)cc1Cl
inactive: [1] 106% | [7] 102% | [2] 110% | [4] 84.5% | [5] 98.5% | [8] 91.1% | [9] 94.9% | [6] 104%

CCOc1ccc(Br)cc1/C=N\N=C\c1cc(Br)ccc1OCC
inactive: [10] 107% | [7] 98.5% | [2] 117% | [3] 103% | [4] 93.8% | [5] 109% | [8] 104% | [9] 105% | [6] 115%

CN(C)CCN(C)CC(C)(C)C(=O)/C=C/c1ccc(Cl)cc1
inactive: [7] 12.2%
active: [1] -66.4% | [4] -4.75% | [5] -24.9% | [8] -46.4% | [9] -96.4% | [6] -11.2%

CCN(CC)C(=O)/C=C(/C)c1ccccc1
inactive: [1] 104% | [7] 93.2% | [2] 105% | [4] 93.4% | [5] 90.1% | [8] 103% | [9] 98.7% | [6] 106%

— PubChem BioAssay (NCI)
